A3A deaminase = APOBEC3A ssDNA deaminase inhibitors, primary screen, selectivity assay for APOBEC3G inhibitor project, biochemical, FAM/TAMRA oligo cleavage fluorescence. DNA dC->dU-editing enzyme APOBEC-3A (Homo sapiens), P31941. recombinant A3A, FAM/TAMRA ssDNA deamination fluorescence. inhibition, % at 20 µM. 0.41% of 330,000 active. AID 493011, 2011;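 active means at least 40% inhibition at 20 µM here, with at most 30% in a related deaminase screen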;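 further: plate controls were A3A with DMSO for no effect and wells lacking A3A enzyme for full effect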
Target sequence (P31941 whole entry, looked up): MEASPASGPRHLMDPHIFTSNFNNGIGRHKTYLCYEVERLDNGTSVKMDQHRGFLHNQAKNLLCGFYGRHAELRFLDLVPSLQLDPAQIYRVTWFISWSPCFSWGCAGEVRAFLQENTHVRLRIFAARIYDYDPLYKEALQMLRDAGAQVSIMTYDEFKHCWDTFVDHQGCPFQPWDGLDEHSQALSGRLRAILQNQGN
Wnt bcat act = Wnt/beta-catenin pathway activators, primary screen, cell-based, plate reader, single point. Wnt/beta-catenin reporter cell assay, activator. activation, % at 9.35 µM. 1.2% of 300,000 active; in the data active means activation above about 30%, passing the limit was not always enough; inconclusive means no clear call, values can overlap the other calls;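 further: 0% = neutral control wells and 100% = positive control wells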
MITF TRPM1 HTS = activators of MITF-driven TRPM1 promoter reporter, primary screen, cell-based, SK-MEL-5, luciferase, single point; AID 588334, 2011; activation, % at 12.5 µM; SK-MEL-5 TRPM1-promoter luciferase, 24 h; % of positive control, neutral wells = 0; 0.75% of 300,000 active;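 active means mean activation of at least 80% with every replicate also reaching 80%; inconclusive means mean reaches 80% but some replicate falls short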;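 further: 0% = neutral control wells and 100% = parthenolide positive control wells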
esBAF inh = Bmi1 luciferase reporter increase in mESCs, primary screen, esBAF inhibitor project, mouse ES cells, Bmi1 luciferase knock-in, single point | 24 h; 100% = twice the neutral-well signal | reporter increase, % at 12.5 µM | 2% of 350,000 active | AID 602393, 2012; in the data active means activation above about 40%; inconclusive means no clear call, values can overlap the other calls;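 further: 0% = median of the plate's neutral control wells and 100% = double that signal; a rise in the Bmi1 reporter signal indicates esBAF inhibition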
A3G deaminase = APOBEC3G DNA deaminase inhibitors, primary screen, biochemical, fluorescence, single-stranded DNA substrate, uHTS. DNA dC->dU-editing enzyme APOBEC-3G (Homo sapiens), Q9HC16. recombinant A3G, ssDNA deamination FAM/TAMRA fluorescence. inhibition, % at 20 µM. 0.28% of 330,000 active. AID 493012, 2011;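 active means inhibition of at least 40% at 20 µM, with no more than 30% in the related APOBEC3A deaminase screen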;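 further: plate controls were DMSO wells with A3G for no effect and wells lacking A3G enzyme for full effect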
PHOSPHO1 inh = PubChem AID 1565; Phosphoethanolamine/phosphocholine phosphatase (Homo sapiens), Q8TCT1; recombinant PHOSPHO1, absorbance phosphatase assay; inhibition, % at 13.3 µM; 1.1% of 290,000 active; in the data active means inhibition above about 60%
Target sequence (Q8TCT1 whole entry, looked up): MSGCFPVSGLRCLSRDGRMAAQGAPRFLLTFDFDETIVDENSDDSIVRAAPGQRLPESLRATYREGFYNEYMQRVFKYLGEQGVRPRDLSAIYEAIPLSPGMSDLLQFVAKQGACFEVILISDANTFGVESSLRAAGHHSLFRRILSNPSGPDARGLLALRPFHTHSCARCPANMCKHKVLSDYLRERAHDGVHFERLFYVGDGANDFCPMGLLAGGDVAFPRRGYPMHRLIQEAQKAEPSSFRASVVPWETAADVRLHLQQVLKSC
* hit, by the source's call; u = inconclusive; x = no result shown. Most compounds without a hit are left out; they make up all but 3.6% or so of the library.

SMILES	A3A deaminase	Wnt bcat act	MITF TRPM1 HTS	esBAF inh	A3G deaminase	PHOSPHO1 inh
CC(=O)Nc1cccc(OCC(=O)Nc2ccccc2)c1	-4	38*	x	45*	-2	9
O=C(COc1ccccc1[N+](=O)[O-])N1CCCc2ccccc21	-4	4	-5	10	-16	33
CCN(CC)c1ccc(-c2nc3cnccc3n2C)cc1	-10	x	85*	40	-2	20
COc1ccc(S(=O)(=O)N(C)C[C@H]2Oc3c(NC(=O)Nc4cccc5ccccc45)cccc3C(=O)N([C@H](C)CO)C[C@H]2C)cc1	x	x	x	12	x	x
O=C(NCc1ccncc1)Nc1ccc2c(c1)OCO2	-1	-1	4	x	-4	54
C[C@@H]1CN([C@H](C)CO)C(=O)c2cc(NS(=O)(=O)c3ccc(F)cc3)ccc2O[C@@H](C)CCCCO[C@H]1CN(C)C(=O)C1CCCCC1	x	x	x	5	x	x
O=c1oc2ccccc2cc1NCc1ccccc1O	-4	20	96*	63*	-10	-14
C[C@H](CO)N1C[C@H](C)[C@@H](CN(C)C)Oc2cc(C#C[C@@H](C)O)ccc2S1(=O)=O	x	x	x	-3	x	x
CCc1ccc(NC(=O)c2sc3nc4n(c(=O)c3c2C)CCC4)cc1	-1	10	33	44*	-2	-17
C[C@H]1CN([C@@H](C)CO)C(=O)c2cccc(NC(=O)C3CCCCC3)c2O[C@H]1CN(C)CC1CC1	x	x	x	0	x	x
Cc1ccc(S(=O)(=O)N(C)C[C@@H]2Oc3c(NS(=O)(=O)c4cccs4)cccc3C(=O)N([C@H](C)CO)C[C@@H]2C)cc1	x	x	x	0	x	x
COc1cc(/C=N/NC(=O)c2cccs2)ccc1O	0	4	4	9	-5	20
C[C@@H]1CCCCO[C@H](CN(C)C)[C@H](C)CN([C@@H](C)CO)C(=O)c2cc(NS(=O)(=O)c3cccs3)ccc2O1	x	x	x	-4	x	x
CCCC1CC(C)(C(=O)CSc2n[nH]c(-c3ccccc3)n2)OC1=O (stereo unspecified)	-3	-1	-1	-2	-14	60*
C=CCNC(=S)NC(=O)c1oc2ccccc2c1C	0	-1	31	26	1	41
CN(CC(=O)Nc1ccc(F)c(F)c1F)C(=O)C1=COCCO1	4	1	-7	-5	1	32
CCCCCCC(=O)N(O)C1CC(=O)N(Cc2ccccc2)C1=O (stereo unspecified)	-4	-5	x	-15	-5	-22
c1cc(-c2cccs2)nc(-c2cccs2)c1	-5	-6	38	x	-4	-3
NC(=NC1CCCCC1)c1ccc(Cl)cc1	3	-1	5	x	2	20
Cc1cc([N+](=O)[O-])nn1CC(=O)NCCCN1CCOCC1	1	1	3	14	-8	-22
O=C(O)c1ccc(CSc2nnc(-c3ccccc3)n2-c2ccccc2)cc1	-3	35*	-4	x	-5	24
COC(=O)Cc1c(C)c2ccc(OCC(=O)N(C)C)cc2oc1=O	-1	x	9	-10	-3	-5
O=C(N/N=C/c1ccc([N+](=O)[O-])o1)c1sc2ccccc2c1Cl	1	32*	-77	x	-3	44
Cc1cc(O)ccc1N/C=C/c1onc(C)c1[N+](=O)[O-]	-1	60*	26	x	-4	-5
CN(c1ccccc1)c1nc2ccsc2c(=O)s1	-1	7	99*	47*	-10	-17
SMILES	A3A deaminase	Wnt bcat act	MITF TRPM1 HTS	esBAF inh	A3G deaminase	PHOSPHO1 inh
COc1ccc(/C=C/C(=O)c2ccc[nH]2)cc1OC	-1	6	59	53*	-2	-4
CC1CC(C)CN(CCCNC(=O)C2CCN(c3ncnc4c3sc3cccc(F)c34)CC2)C1 (stereo unspecified)	4	x	x	x	-4	47
CN1C(=O)c2cc(NC(=O)C3CCCCC3)ccc2OC[C@@H]2O[C@H](CC(=O)NCc3ccccc3F)CC[C@H]21	x	x	x	4	x	x
c1ccc(-c2cc3ccccc3cn2)cc1	1	48*	63	62*	-7	x
CCOc1ncccc1C(=O)Nc1cc2c(cc1Br)OCCO2	-1	8	31	55*	-4	x
Cc1ccnc(NC(=O)Nc2ccc3c(c2)N(C)C(=O)CS3)c1	1	24	187*	x	-10	2

Screens: PubChem, several laboratories
